From PubChem BioAssay
GPR151 ag = activates the human receptor GPR151; Q8TDV0; PathHunter beta-arrestin GPR151 cells, luminescence; activation, % at 11.2 µM; 650,000 tested, 1% active; AID 1508602; in the data active = activation above about 4.9%;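 note: 0% = median of compound wells and 100% = cells with positive control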
FBW7 activator = activators of human E3 ligase FBW7. 650,000 tested, 0.13% active. normalized activity (activation), % at 26.1 µM. AlphaScreen FBW7–phospho-cyclin E peptide binding, activator screen. Q969H0; in the data active = normalized activity above about 1.9%;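 note: purified mutant Fbw7 with reduced substrate affinity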
Target sequence (Q969H0 whole entry, looked up): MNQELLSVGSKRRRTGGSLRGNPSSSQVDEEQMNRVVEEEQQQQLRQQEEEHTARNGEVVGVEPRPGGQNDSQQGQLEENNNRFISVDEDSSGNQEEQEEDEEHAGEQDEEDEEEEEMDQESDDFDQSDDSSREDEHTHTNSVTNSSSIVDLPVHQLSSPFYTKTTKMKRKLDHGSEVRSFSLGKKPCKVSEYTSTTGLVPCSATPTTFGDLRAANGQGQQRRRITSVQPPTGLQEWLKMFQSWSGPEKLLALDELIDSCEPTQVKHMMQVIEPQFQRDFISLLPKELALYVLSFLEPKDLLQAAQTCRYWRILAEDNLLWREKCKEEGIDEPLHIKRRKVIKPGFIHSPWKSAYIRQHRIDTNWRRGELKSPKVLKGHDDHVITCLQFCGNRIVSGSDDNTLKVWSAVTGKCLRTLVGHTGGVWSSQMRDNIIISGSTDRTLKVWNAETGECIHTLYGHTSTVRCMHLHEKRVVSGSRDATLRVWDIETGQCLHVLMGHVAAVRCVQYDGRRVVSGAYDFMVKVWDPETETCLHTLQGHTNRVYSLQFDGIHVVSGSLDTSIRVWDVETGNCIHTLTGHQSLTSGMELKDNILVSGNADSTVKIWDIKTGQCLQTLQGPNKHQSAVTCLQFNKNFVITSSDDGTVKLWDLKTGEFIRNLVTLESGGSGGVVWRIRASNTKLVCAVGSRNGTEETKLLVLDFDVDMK
TEAD-YAP inh = TEAD-YAP interaction inhibition; HEK-TIYL cells, TEAD-Gal4/YAP UAS-luciferase luminescence; inhibition, % at 9.12 µM; 640,000 tested, 1.4% active; AID 1259422; in the data active = inhibition above about 32%;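 note: 0% = median of test compound wells and 100% = reference inhibitor wells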
MITF inh = inhibitors of human MITF; O75030; AlphaScreen MITF homodimerization, bead proximity signal; inhibition, % at 2.6 µM; 650,000 tested, 0.91% active; in the data active = inhibition above about 50%;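 note: 0% = vehicle wells with protein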
MITF inh conf = human MITF inhibition, confirmation | shares compounds with MITF inh | AlphaScreen MITF homodimerization, biotin/His-MITF beads | inhibition, % at 2.6 µM | 4,700 tested, 16% active;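 active = inhibition above a cutoff derived from the DMSO control wells, cut at about 28% in these data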;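 note: 0% = MITF dimer wells with DMSO only; inhibitors lower the bead chemiluminescence by keeping MITF from dimerizing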
AlphaScreen DR = counter-screen: compounds optically interfering with AlphaScreen; shares compounds with MITF inh; AlphaScreen optical interference counterscreen, cell-free; IC50, µM; 480 tested, 6% active; call rule not given here
AS interf ctr = counter-screen: compounds optically interfering with AlphaScreen; shares compounds with MITF inh; 4,700 tested, 7.6% active; LysRS AlphaScreen counterscreen, signal interference, triplicate; inhibition, % at 2.6 µM; AID 1259376;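 active = inhibition above a cutoff derived from the DMSO control wells, cut at about 30% in these data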
An asterisk follows results filed as active; . = no result shown. Most compounds without a hit are left out; they make up all but 3.5% or so of the library.

SMILES | GPR151 ag | FBW7 activator | TEAD-YAP inh | MITF inh | MITF inh conf | AS interf ctr | others
CC1CCCCC1Nc1ncnc2sccc12 (stereo not given) | 3 | 0 | 7 | 64* | 2 | 2
O=C(c1cccnc1)N1CCN(Cc2ccccc2C(F)(F)F)CC1 | 3 | 0 | -1 | 53* | -1 | -3
OCc1cccc(-c2cnc3ccc(NCc4cccs4)nn23)c1 | -1 | 0 | -1 | 12 | . | .
O=C(N1CCCc2ccccc21)C1(c2cccs2)CCOCC1 | -2 | 0 | 2 | -2 | . | .
COc1ccc(CN2CCN(CC3CC=CCC3)CC2)cc1 (stereo not given) | 0 | 0 | 2 | 61* | -9 | -5
O=C(CCc1ccccc1)NC(=S)Nc1ccc2c(c1)C(=O)OC2 | 0 | 0 | 5 | 80* | 7 | 11
O=C(Cn1c(C(F)(F)F)nc2ccccc21)NNC(=O)c1cncn1-c1ccc(F)cc1 | -2 | 0 | -7 | -11 | . | .
COc1ccc(F)cc1S(=O)(=O)N1CCN(CC(=O)c2ccco2)CC1 | -1 | 0 | -11 | 48 | . | .
CCN1CCN(CCCOc2ccc3ccccc3c2Br)CC1 | 0 | 0 | -19 | 61* | 7 | 15
COC(=O)CCN1CCN(S(=O)(=O)c2ccccc2Br)CC1 | 0 | 0 | 7 | 85* | -4 | -1
Cc1cc(=O)n(C)c(=O)n1CCCCCCNCc1ccccc1 | 0 | 0 | 4 | 77* | -8 | -6
CN(Cc1ccccc1)c1cc(-c2ccccn2)nc(-c2ccccn2)n1 | 3 | -1 | 40* | 79* | 37* | 81*
Cc1cc(S(=O)(=O)N2CCN(CCC(=O)O)CC2)ccc1Br | -1 | 0 | -1 | 54* | -8 | -1
COc1cc(CN2CCN(C/C=C/c3ccccc3)CC2)ccc1O | -1 | 0 | 3 | 52* | 0 | 3
O=[N+]([O-])c1cccc(Nc2nc(-c3ccc(Cl)cc3Cl)nc3ccccc23)c1 | 0 | 0 | 1 | -3 | . | .
Cc1ccc(OCCOCCN2CCN(C)CC2)cc1 | 0 | 0 | -3 | 60* | 8 | 9
Cc1ccc(OCCn2cncn2)c(I)c1 | 0 | 1 | -1 | 60* | 8 | 12
COc1ccc(Br)cc1CN1CCN(Cc2cccnc2)CC1 | 1 | 0 | -3 | 59* | 16 | 16
O=C(NCCCO)C(=O)Nc1ccc(Oc2ccccc2)cc1 | 0 | 0 | 24 | 6 | . | .
CCN1C(=O)S/C(=C/c2cc(C)n(-c3ccc(O)cc3)c2C)C1=O | 0 | 0 | 80* | 4 | . | .
COc1ccc([C@H]2C(C#N)=C(N)OC3=C2C(=O)CC(C)(C)C3)c([N+](=O)[O-])c1OC | 0 | 0 | -7 | 17 | . | .
c1ccc(-n2cnc3c(NC4CC4)nc(Nc4ncccn4)nc32)cc1 | 0 | 0 | 23 | -7 | . | .
CC1=C(C(=O)O)N2C(=O)[C@@H](NC(=O)[C@H](N)C3=CCC=CC3)C2SC1 (stereo not given in full) | -1 | 0 | 14 | 11 | . | .
CC(=O)NC1(c2ccccc2)CCN(C(=O)N2CCOCC2)CC1 | 0 | 1 | 7 | 82* | 11 | 16
O=[N+]([O-])c1ccc(Nc2nc(-c3ccncc3)cs2)cc1 | 0 | 0 | -15 | 51* | -6 | -2
SMILES | GPR151 ag | FBW7 activator | TEAD-YAP inh | MITF inh | MITF inh conf | AS interf ctr | others
CCc1cccc(C)c1NC(=O)c1cc2ccccc2oc1=O | 2 | 0 | -8 | 4 | . | .
O=C(NCCN1CCOCC1)C1CCN(Cc2ccc(Cl)c(Cl)c2)CC1 | -1 | 1 | -2 | 69* | -5 | -1
CCCCn1c(=S)[nH]c2c(sc(=S)n2Cc2ccccc2)c1=O | -1 | 0 | -7 | 15 | . | .
CCCSc1nc2sc(C)c(C)c2c(=O)n1-c1ccccc1 | 1 | 0 | 10 | 0 | . | .
CC(NC(=O)C1CCNCC1)c1ccccc1 (stereo not given) | 0 | 0 | 11 | 51* | 1 | 12
COc1ccc(NC(=O)C2CCCCC2)cc1 | 2 | 0 | -34 | 6 | . | .
CCCN1Cc2cccc(C(=O)O)c2C1=O | 1 | 1 | 2 | 17 | . | .
CCC1CCCCN1C(=O)Cn1nc([N+](=O)[O-])cc1C (stereo not given) | 0 | 2 | 6 | 91* | 2 | 1
Oc1ccc(CNc2cccc(F)c2)c2cccnc12 | -1 | -1 | 55* | 62* | 98* | 100*
Cn1c(SCc2cc(=O)n3c(n2)sc2ccccc23)nnc1C(F)(F)F | 0 | 0 | -4 | 60* | 79* | -2 | AlphaScreen DR=>7.2
CC(C)C(NC(=O)c1ccoc1)c1nnc2n1CCN(Cc1cc3ccccc3[nH]1)CC2 (stereo not given) | 0 | 0 | 0 | 69* | 0 | -1
COc1cccc(C(=O)N2CCC(N3CC(C)CC(C)C3)CC2)c1 (stereo not given) | 1 | 0 | 1 | 61* | 1 | 3
COC(=O)CCC(=O)Nc1ccc(S(=O)(=O)N2CCCC2)cc1 | 3 | 0 | 0 | -5 | . | .
O=C(CCc1ccccn1)N1CCCC(N2CCOCC2)C1 (stereo not given) | 0 | 0 | 2 | -1 | . | .
C/C(=N\NC(=O)c1cc2c(s1)CCCC2)c1ccccc1O | 0 | 0 | -14 | -11 | . | .
Cc1cccc(NC(=O)CC(NCCO)C(=O)O)c1 (stereo not given) | 1 | 0 | -6 | -9 | . | .
CCSc1nc2c(c(=O)[nH]1)C(c1ccc(O)c(OC)c1)C1=C(CCCC1=O)N2 (stereo not given) | -1 | 0 | 1 | 61* | 0 | 8
CCOc1cc(CN2CCCC2)ccc1OC | -1 | 0 | 20 | 25 | . | .
OCCCNc1ccc2ncc(-c3ccccc3Cl)n2n1 | 2 | 0 | 8 | 85* | 13 | 17
CCOC(=O)C(Cc1c[nH]c2ccccc12)NC(=O)c1ccc(Br)cc1 (stereo not given) | 2 | 0 | -43 | 4 | . | .
CCOc1ccc(CC(=NCC(=O)O)C2=C(O)CC(C)(C)CC2=O)cc1OCC | 0 | 0 | -5 | -1 | . | .
O=C(c1ccccc1F)N1CCN(Cc2ccncc2)CC1 | 1 | 0 | 8 | 73* | -13 | -3
CCN(CC(=O)Nc1ccccc1OC)CC(=O)Nc1ccccc1-c1ccccc1 | 0 | -1 | 44* | 82* | 20 | 29
CC(=O)c1cccc(N2C(=O)c3ccc(C(=O)OCC(=O)c4ccc([N+](=O)[O-])cc4)cc3C2=O)c1 | 1 | 0 | -3 | 60* | 21 | 26
O=C(CNCCN1CCOCC1)Nc1ccccc1N1CCOCC1 | 0 | 0 | 3 | 64* | -12 | -9
O=C(Nc1ccc(Cl)cc1)c1cc(S(=O)(=O)NCCc2ccc(Cl)cc2)ccc1F | 0 | 0 | -4 | -1 | . | .
O=C(O)c1cccc(-n2cccc2/C=C\[N+](=O)[O-])c1 | 0 | 0 | -8 | 63* | 59* | 6 | AlphaScreen DR=>6.5
